Results on 40 compounds are retold here after PubChem BioAssay (EPA / NIEHS).

Records with an inconclusive call do not appear. Calls of active or inactive are those of the source. Rule for the calls: active = hit-call score of the fitted dose curve at least 0.9, where 1 is the maximum; inconclusive = response in the unintended direction; inactive = score below 0.9.

The nature of the assay: Tanguay_ZF_120hpf_CFIN_legacy: (Legacy) Oregon State University Tanguay Lab 120 Hour Post-fertilization zebrafish Assay for Caudal Fin Malformation (AID 2283649). On the procedure:
Tanguay_ZF_120hpf_legacy is a whole embryo, multiplexed endpoint assay using zebrafish larvae exposed for 120 hours post fertilization on a 96-well plate.Tanguay_ZF_120hpf_CFIN_legacy is one of one assay component(s) measured or calculated from the Tanguay_ZF_120hpf_legacy assay. It is designed to make measurements of zebrafish development as detected with brightfield microscopy of developing zebrafish embryos.Data from the assay component Tanguay_ZF_120hpf_CFIN_legacy was analyzed into 1 assay endpoints. This assay endpoint, Tanguay_ZF_120hpf_CFIN_legacy, was analyzed in the positive analysis fitting direction relative to DMSO as the negative control and baseline of activity. Using a type of morphology reporter, gain-of-signal activity can be used to understand changes in developmentals as they relate to the whole embryo. To generalize the intended target to other relatable targets, this assay endpoint is annotated to the zebrafish development intended target family, where the subfamily is caudal fin morphogenesis.
Zebrafish husbandry: Tropical 5D wild-type adult zebrafish were housed in at an approximate density of 1000 per 100 gallon tank at the Sinnhuber Aquatic Research Laboratory, Oregon State University, Corvallis, OR. Each tank was kept at standard laboratory conditions of 28C on a 14-h light/10-h dark photoperiod in fish water consisting of reverse osmosis water supplemented with a commercially available salt (Instant Ocean). Spawning funnels were placed into the tanks the night prior, and embryos were collected and staged. To increase bioavailability, the chorion was enzymatically removed using pronase (63.6mg/ml, >/= 3.5U/mg, Sigma-Aldrich: P5147) at 4 hours post fertilization (hpf) using a custom automated dechorionator.Chemical exposures: Six hpf dechorionated embryos were placed 1 embryo per well in a 96-well plate prefilled with 90 ul of EM using automated embryo placement systems (AEPS). Ten microliters of each row of dilution plate 2 was added to 2 exposure plates. The final DMSO concentration used was 0.64% (vol/vol). Thirty-two embryos were also exposed to 5uM trimethyltin chloride (positive control). Plates were sealed to prevent evaporation and foil covered to reduce light exposure and kept in a 28C incubator. Embryos were statically exposed until 120 hpf. At 24 hpf, embryos were assessed for photomotor response using a custom photomotor response analysis tool (PRAT) and for developmental toxicity endpoints (MO24: mortality at 24 hpf, DP: developmental progression, SM: spontaneous movement, and NC: notochord distortion). At 120 hpf, locomotor activity was measured using Viewpoint Zebralab and assessed for 18 endpoints. Zebrafish acquisition and analysis program (ZAAP), a custom program designed to inventory, acquire, and manage zebrafish data, was used to collect developmental endpoints as either present or absent (i.e., binary responses were recorded). If mortality occurred for an embryo (at either 24 or 120 hpf), the non-mortality endpoints were not measured.
For the compound `CCN(CC)c1ccccc1`, the outcome was inactive.
On to `CC(Cc1ccc(OCC(=O)O)cc1)NCC(O)c1csc(C(F)(F)F)n1` (stereo not given), for which the compound was called inactive.
Regarding `OCC1CO1` (stereo not given), the result was inactive.
In the case of `CCCCN(CCCC)N=O`, the outcome was inactive.
On the same count and under the same terms, the entry for `O=[N+]([O-])c1ccc(Cl)c(Cl)c1` is “inactive”.
The same measure, in the same setting: to `O=P1(N(CCCl)CCCl)NCCCO1` (stereo not given) belongs “inactive”; to `CCOS(=O)(=O)OCC`, “inactive”; to `Nc1ccc(Cl)cc1`, “inactive”.
Take `CSC(C)(C)C=NO`: the compound was called inactive.
Regarding `c1ccc2c(c1)Nc1ccccc1S2`, the compound was called inactive.
On to `ClC(Cl)c1ccccc1`, for which the outcome was inactive.
Regarding `ClC1=C(Cl)C2(Cl)C3C(Cl)C(Cl)CC3C1(Cl)C2(Cl)Cl` (stereo not given), the compound was called inactive.
Consider `c1cc2c3c(cccc3c1)CC2`, for which the result was inactive.
`CCOc1ccc(C(C)(C)COCc2cccc(Oc3ccccc3)c2)cc1`: the outcome was inactive.
For `CCNc1nc(Cl)nc(NC(C)(C)C)n1`, the compound was called inactive.
On the same count and under the same terms, to `CCCN(CCC)c1c([N+](=O)[O-])cc(C(C)C)cc1[N+](=O)[O-]` belongs “inactive”; to `O=C(O)C1C(C(=O)O)C2(Cl)C(Cl)=C(Cl)C1(Cl)C2(Cl)Cl` (stereo not given), “inactive”.
Consider `ClC(Cl)(Cl)c1ccccc1`, for which the call was inactive.
For `CCOP(=S)(OCC)SCSCC`, the compound was classed as inactive.
With `Cc1ccc(O)cc1C`, the result was inactive.
With `CCOP(=S)(Oc1ccc([N+](=O)[O-])cc1)c1ccccc1` (stereo not given), the result was inactive.
Same read-out and setting: to `Nc1cc2c3c(c1)C(c1ccccc1)=N[C@@H](NC(=O)c1cccnc1)C(=O)N3CC2` belongs “inactive”.
In the case of `CCC(C)(C)c1ccc(O)cc1`, the AC50 was 48.8 µM (active).
Turning to `CC(C)(C)c1ccc(O)cc1`, the compound was classed as inactive.
Consider `CC(Cl)(Cl)C(=O)O`, for which the call was inactive.
Regarding `Cc1cccc(N)c1`, the result was inactive.
Take `COCCOCCO`: the outcome was inactive.
For `CN(C)C(=O)Cl`, the call was inactive.
On the same count and under the same terms, the entry for `CCOC(=O)c1ccccc1C(=O)OCC` is “inactive”; for `O=C(O)C(Cl)Cl` it is “inactive”; for `[N-]=[N+]=[N-]` it is “inactive”.
Take `CC(C)(C)OOC(C)(C)C`: the call was inactive.
Turning to `O=P(Oc1ccccc1)(Oc1ccccc1)Oc1ccccc1`, the result was inactive.
With `CCCCc1ccccc1`, the call was inactive.
Same read-out and setting: to `Nc1ccc2ccccc2c1` belongs “inactive”; to `CCC1(c2ccccc2)C(=O)N=C(O)NC1=O` (stereo not given), “inactive”; to `CCCCN(CCCC)SN(C)C(=O)Oc1cccc2c1OC(C)(C)C2`, “inactive”.
With `c1ccc(OP(Oc2ccccc2)Oc2ccccc2)cc1`, the outcome was inactive.
The same measure, in the same setting: to `O=[N+]([O-])c1ccccc1` belongs “inactive”.
As for `c1nc[nH]n1`, the outcome was inactive.
